Drawing on the OligoGym collection, this text covers sensor-assay potency score (higher = more potent) for 40 sequences.
Also: reference of the scale not given here.

The target of one test is SNCG. In words: pooled miR-30 sensor sort-seq; sequence = guide strand. The following applies: shRNA.
Regarding TTGGTCTTCTCGGCCACTGAGG, the sensor-assay potency score (higher = more potent) is -1.32.

With TTCTCCTTGGTCTTGGCTCCCA, the sensor-assay potency score (higher = more potent) was -0.654. Turning to CTGTACAACATTCTCCTTGGTC, the sensor-assay potency score (higher = more potent) is -1.03. On the same count and under the same terms, the figure for TTTGGATGCCACACCCTCCTGT is -0.0802. The sequence TCTCTTTGGATGCCACACCCTC yielded a sensor-assay potency score (higher = more potent) of -1.21. The sequence TGGTCTTTTCCACCGCACCCAC returned a sensor-assay potency score (higher = more potent) of -1.77. With TTGCGCACCACCCCGGAGGTGA, the sensor-assay potency score (higher = more potent) was -1.19.

The next test addresses SNN. The test is described as above. The following applies: shRNA.
For TTGGGAGTCATCAGCTTGGCCT, the sensor-assay potency score (higher = more potent) was -0.835. Sequence TTACAGTAGTAGCTCCATCAAA gave a sensor-assay potency score (higher = more potent) of -1.39.

The sequence TCCTCTGACTGGCTGATGCGCT yielded a sensor-assay potency score (higher = more potent) of -1.54. Regarding AATGAGGATGACGATGACTGTG, the sensor-assay potency score (higher = more potent) is -0.905.

On to TCAGCTTGGCCTTTCTCTCCAC, for which the sensor-assay potency score (higher = more potent) is -0.343.

TCCTCGTCCTCTGACTGGCTGA: the sensor-assay potency score (higher = more potent) is -1.43.

TTCTCTCCACGCACGGTCCCTT returned a sensor-assay potency score (higher = more potent) of -1.08.

On to TTGGCCTTTCTCTCCACGCACG, for which the sensor-assay potency score (higher = more potent) was -1.27. Sequence ATGACGATGACTGTGACCACGC registered a sensor-assay potency score (higher = more potent) of -0.588. The same measure, in the same setting: the figure for TTTCTCTCCACGCACGGTCCCT is -1.1; for TCTCCTCGTCCTCTGACTGGCT it is -0.606. In turn, TGACTGGCTGATGCGCTGCAGC gave a sensor-assay potency score (higher = more potent) of -1.74.

A further test addresses SNRNP200. Described as above. The following applies: shRNA.
TACAGTGTTAAACACCTGGGTC came in with a sensor-assay potency score (higher = more potent) of -1.05. The sequence TTCTTGAAGAAATCCTTCTTGG showed a sensor-assay potency score (higher = more potent) of -0.674. The sequence TACTTGACCAGATTGTTCTTGT yielded a sensor-assay potency score (higher = more potent) of 0.676. Sequence TTTCATTCTTTAGAACAGCTAG showed a sensor-assay potency score (higher = more potent) of 0.0872. Consider TTGTTCTCAATGGTCTTGGTGA, for which the sensor-assay potency score (higher = more potent) was -0.0384. TATCTTGGTAAAGACTCTCAAA came in with a sensor-assay potency score (higher = more potent) of -1.23.

As for TTCACTAGCACATGGTATCTGG, the sensor-assay potency score (higher = more potent) was -0.256.

As to TTGAACTCAGAGGACAATGAGA, the sensor-assay potency score (higher = more potent) is -0.903. TGCACTGACAACTCCAACTTGG showed a sensor-assay potency score (higher = more potent) of -0.38. Sequence TTGCAGAAGAACGTTGATCTTA came in with a sensor-assay potency score (higher = more potent) of -0.0878.

Sequence AATATCGCTCGCATCAACCGGC registered a sensor-assay potency score (higher = more potent) of 0.041. On the same count and under the same terms, the figure for TGTAATGAGGTGCTCGTCCTGG is -0.352.

A further test concerns the target SNRNP70. The test is described as above. The note with it: shRNA.
Regarding TACACCTCAAACTCTCTCCGGA, the sensor-assay potency score (higher = more potent) stood at 0.28. TTCATGTGGCAGTTTCTCCAGG displayed a sensor-assay potency score (higher = more potent) of -0.18. Same read-out and setting: the figure for TTGCTGTCGCCGCTCAATCTTT is -1.5; for TAAGCTCTGTCTCCACTTCTTG it is -0.943. With TAGCGGGAGGTGTCATCGCGGC, the sensor-assay potency score (higher = more potent) is -0.939.

For the sequence TCGCTCGTGTTCGTACTCGATG, the sensor-assay potency score (higher = more potent) is -1.13. Consider TTTGATAGGTCCGTACACCTCA, for which the sensor-assay potency score (higher = more potent) is 0.253. Turning to TTGATAGGTCCGTACACCTCAA, the sensor-assay potency score (higher = more potent) was -0.456. As for TATTCTTTTGATAGGTCCGTAC, the sensor-assay potency score (higher = more potent) is -0.682.
